From PubChem
Shown are actives, neighbours in structure and some others; about 3.6% of the full set was active somewhere.
BoNT F protease – BoNT F light chain protease inhibition; actives 0.22% (n = 360,000); AID 588497; Multiplex microsphere protease cleavage assay, flow cytometry; inhibition, % at 10 µM; in the data active means inhibition above about 35%, passing the limit was not always enough; inconclusive means no clear call, values can overlap the other calls
Autofluor counter – flagged as autofluorescent in microsphere protease counterscreen | compound autofluorescence counterscreen, microsphere flow cytometry; active compounds read high | actives 3.1% (n = 360,000) | fluorescence intensity (test concentration not listed) | AID 624483; in the data active means fluorescence intensity above about 16000; inconclusive means no clear call, values can overlap the other calls
BoNT-A LC inh2 – inhibitors of Botulinum neurotoxin A light chain protease | actives 0.17% (n = 360,000) | inhibition, % at 10 µM | multiplex microsphere protease substrate cleavage, flow cytometry
Anthrax LF inh2 – inhibitors of Bacillus anthracis lethal factor protease; P15917; multiplex microsphere protease cleavage assay, LF; inhibition, % at 10 µM; actives 0.12% (n = 360,000); AID 588501
MazEF act – activators of E. coli MazEF toxin-antitoxin RNase; actives 0.32% (n = 350,000); P0AE70; AID 504720; activation, % at 20 µM; FAM/BHQ RNA-DNA oligo cleavage fluorescence, 5 h; in the data active means activation above about 50%
Target sequence (P0AE70 whole entry, looked up): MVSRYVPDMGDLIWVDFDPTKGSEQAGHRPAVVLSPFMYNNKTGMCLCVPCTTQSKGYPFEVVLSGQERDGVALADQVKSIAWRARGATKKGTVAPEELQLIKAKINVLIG
A number is an active result; - = inactive; ? = inconclusive; . = no result shown; ! = not active in a repeat. Unless noted, no stated cut-off is given here; in the data, active means inhibition above about 30%; inconclusive means no clear call, values can overlap the other calls; inactive means below that.

SMILES	BoNT F protease	Autofluor counter	BoNT-A LC inh2	Anthrax LF inh2	MazEF act
CC(C)OC(=O)CSc1nnc(-c2cnccn2)n1-c1ccc(Cl)cc1	-	21757	?	-	-
COc1ccc(Cl)cc1S(=O)(=O)NC(C)c1cnn(-c2ccccn2)c1C (configuration not stated)	-	-	-	-	-
N#C/C(=C\c1ccc[nH]1)S(=O)(=O)c1ccccc1	-	16572	-	-	-
COc1cnc(-c2ccccn2)nc1Sc1c(Cl)cccc1Cl	-	-	-	-	-
CC(C)(C)NC(=O)CN(C(=O)CS(=O)CC(=O)Nc1ccc(F)cc1)c1cccc(F)c1 (configuration not stated)	-	-	-	-	-
Cc1cc(=O)n2c(ccc3ccccc32)c1C#N	-	-	-	-	-
CC(C)CC(N)c1csc(Nc2ccc(C(F)(F)F)cn2)n1 (configuration not stated)	-	-	-	-	.
CCCCOC1NC(=O)NC(=O)C1(F)C(=O)OCC (configuration not stated)	-	-	-	-	.
COc1ccc(OC)c(S(=O)(=O)NCc2ccccc2)c1	-	16582	-	-	-
c1ccc(C2OC3c4cccc5cccc(c45)C3N2c2ccccc2)cc1 (configuration not stated)	-	22884	?	-	-
CC(=O)/C(=C/N(C)C)Sc1ccc(C)cc1	-	-	-	-	-
Oc1cc2c(cc1O)[C@H]1c3ccc(O)c(O)c3OC[C@@]1(O)C2	-	-	-	-	231
O=C(NCCCCCCNC(=O)C1CCCC1)C1CCCC1	-	21472	?	-	-
CN1/C(=C/C(=O)c2ccc(Cl)cc2)Sc2cc3c(cc21)OCO3	-	-	-	-	431.3
CCOc1cc(CNc2ncc(-c3ccc(OC)cc3)n2C)ccc1O	-	20656	-	-	-
O=C(Cn1nnc(-c2ccc(OCc3ccccc3F)cc2)n1)N1CCOCC1	-	22617	-	-	-
COc1ccc(S(=O)(=O)N2CCCCC2)cc1NC(=O)C1CC1C (configuration not stated)	-	-	-	-	-
Cn1nnnc1Sc1ncnc2scc(-c3ccc([N+](=O)[O-])cc3)c12	-	-	-	-	-
COc1ccccc1CC(=O)c1ccccc1OC	-	-	-	-	-
COc1cccc2cc(-c3nc(-c4cccs4)cs3)c(=O)oc12	-	-	-	-	99
CC(=O)Nc1cccc(-c2csc(C(C)(O)c3ccc(F)c(F)c3)n2)c1 (configuration not stated)	-	-	-	-	.
CCC(C)NC(=O)C1CC(c2ccc(OC)cc2)=NO1 (configuration not stated)	-	20670	-	-	-
CCOC(=O)CSc1nnc(CNC(=O)c2ccc(S(=O)(=O)N3CCCCC3)cc2)n1C	-	20926	-	-	-
COc1ccc(C(=O)Nc2ccc(N3CCOCC3)cc2)cc1S(=O)(=O)N1CCOCC1	-	?	-	-	-
Cc1c(CCO)c(=O)[nH]n1C(=O)c1ccc(F)cc1	-	23529	-	-	-
SMILES	BoNT F protease	Autofluor counter	BoNT-A LC inh2	Anthrax LF inh2	MazEF act
CN(C)C(CNC(=O)/C=C/c1cccc(Cl)c1)c1ccccc1 (configuration not stated)	-	-	-	-	-
COc1ccc(OC)c(-c2c[n+](=O)c3c(n2[O-])CCCC3)c1	-	-	-	-	-
COC(=O)CN(C#N)c1nc(OC)nc(N(C)C)n1	-	17155	-	-	-
c1ccc(CNc2ncnc3ccccc23)cc1	-	20097!	-	-	-
COc1ccc(N=c2oc3c(OC)cccc3cc2C(=O)NCc2ccco2)cc1OC	-	19539	?	-	343.5
Cc1ccc(CNC(=O)Nc2cccc(C)c2)cc1	-	-	-	-	-
COc1ccc(NC(=O)CSc2ccccn2)cc1OC	-	-	-	-	-
O=C(NS(=O)(=O)c1ccc(Cl)cc1)c1ccccc1	-	-	-	-	-
COc1ccc(S(=O)(=O)NCCCCNS(=O)(=O)c2ccc(OC)cc2)cc1	-	-	-	-	-
COc1cccc(C(=O)CN(C(=O)c2ccc(Cl)c(Cl)c2)N2C(=O)c3ccccc3C2=O)c1	-	16849	?	-	-
Cc1ccc(-c2noc(CN(C(=O)C34CC5CC(CC(C5)C3)C4)C(C)C)n2)cc1	-	22906	-	-	-
CCOc1ccc(C(=O)NC(=S)Nc2ccccc2N2CCC(C)CC2)cc1[N+](=O)[O-]	-	?	-	-	-
COc1cccc2cc(-c3nc4ccccc4[nH]3)c(=O)oc12	-	-	-	-	-
